# Laboratory results reported in the supplement of paper PMC4166925.
# ± gives the standard deviation of the averaged measurements. Whole data set: some 33,000 sequences, median “E-score (dimensionless, -0.5 to 0.5)” near -0.049, cut for the highest 2% near 0.37. The list comes from a sample in which the highest values are over-represented; it also holds similar and randomly drawn sequences.
# System: T1, PmTbr T-box DNA-binding domain (GST fusion)
# T1 sequence: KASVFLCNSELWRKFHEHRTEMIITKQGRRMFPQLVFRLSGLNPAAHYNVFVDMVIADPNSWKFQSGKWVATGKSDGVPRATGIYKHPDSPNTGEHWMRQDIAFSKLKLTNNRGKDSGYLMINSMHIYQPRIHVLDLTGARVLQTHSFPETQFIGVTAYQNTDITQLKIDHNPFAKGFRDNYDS
# Assay: PBM E-score of 8-mer (E-score (dimensionless, -0.5 to 0.5)); Tbr is Tbrain of the sea star Patiria miniata (Pm) or the sea urchin Strongylocentrotus purpuratus (Sp); higher = stronger binding preference
# Details: the construct has about 5 more residues each side
# Method: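 Universal protein-binding microarray (Agilent AMADID 016060, 60-bp probes with a 35-bp variable region) incubated with 200 nM GST-fused Patiria miniata Tbr T-box DNA-binding domain (residues 272-466) in PBS pH 7.5. Scored for every ungapped 8-mer (given with its reverse complement) by the Universal PBM Analysis Suite as E-score (modified Wilcoxon-Mann-Whitney enrichment, range -0.5 to 0.5; >0.45 counts as bound) and Z-score of median probe intensity. Two replicate arrays (datasets 1 and 2).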
row,Sequence,PBM E-score of 8-mer
1,GATCACAC,0.451 ± 0.014
2,GGTGCGGA,0.405 ± 0.015
3,ATCACGCG,0.334 ± 0.023
4,CACACATA,0.365 ± 0.021
5,CTCGCACA,0.375 ± 0.0071
6,CCCAACAA,0.0135 ± 0.11
7,CGAAATCG,0.231 ± 0.046
8,CTGACAGC,0.289 ± 0.011
9,TGATACAA,0.126 ± 0.037
10,CCCGACAC,0.388 ± 0.012
11,CCTCACAG,0.127 ± 0.049
12,CGGTGACA,0.333 ± 0.0054
13,AGCGCGAA,0.392 ± 0.014
14,AGCACCGG,0.0404 ± 0.045
15,AGTGTGAG,0.4585 ± 0.0031
16,TGACCTAA,-0.228 ± 0.013
17,ACATTTGA,0.038 ± 0.044
18,CGCACACC,0.325 ± 0.022
19,CGTGCAAA,0.11 ± 0.0028
20,ACGTGTAA,0.31 ± 0.0077
21,ACGATGTG,0.25 ± 0.067
22,AAGTGTAC,0.0291 ± 0.019

row,Sequence,PBM E-score of 8-mer
1,ACACCCCA,0.382 ± 0.015
2,AAGTGGGG,0.189 ± 0.07
3,ACGAGAGG,0.0873 ± 0.05
4,GAGTCACA,0.237 ± 0.0075
5,ATGGTTAC,-0.265 ± 0.029
6,AAGCCAAT,-0.162 ± 0.051
7,ATCATAGC,0.0043 ± 0.09
8,AGGGTGTA,0.317 ± 0.0034
9,CTCTTCTA,-0.215 ± 0.1
10,CAGACCCA,-0.0557 ± 0.00088
11,CCAACAAC,0.0262 ± 0.0053
12,AACCTGGC,0.195 ± 0.038
13,CATTGGGG,-0.0156 ± 0.035
14,GCACCCCA,0.242 ± 0.0042
15,AAGGTGGA,-0.0394 ± 0.074
16,CACCTCCC,0.423 ± 0.0044
17,ACACCCGG,0.3462 ± 0.00071
18,CCCGCACC,0.3 ± 0.031
19,AAGTGTGG,0.3837 ± 0.00044
20,GTGATTGA,0.125 ± 0.042
21,ACGAGAAC,0.0117 ± 0.058
22,GTACAGTA,0.0854 ± 0.013

row,Sequence,PBM E-score of 8-mer
1,GGTTCTTA,-0.0403 ± 0.11
2,AGTGGCAC,0.334 ± 0.008
3,CACTTCAG,0.255 ± 0.025
4,GGGCGCTA,0.346 ± 0.018
5,CCATCTCG,-0.0242 ± 0.099
6,AGTGTCAC,0.449 ± 0.0029
7,GCGTGTTA,0.336 ± 0.036
8,AATGATCG,-0.0804 ± 0.013
9,ACGACACC,0.421 ± 0.018
10,AAGAGCGT,-0.119 ± 0.04
11,ACGTACTC,0.061 ± 0.028
12,ACCACCCC,0.191 ± 0.072
13,AGGGTGTC,0.435 ± 0.014
14,ACGATCTG,0.189 ± 0.015
15,GATGCACC,-0.0938 ± 0.034
16,CCGCGCGA,0.226 ± 0.0095
17,ACGAAGCT,-0.143 ± 0.014
18,CACACACA,0.303 ± 0.0096
19,ACGCGCGG,0.19 ± 0.031
20,ACGGCTAC,-0.0169 ± 0.0055
21,ACACGTGC,0.387 ± 0.023
22,GGGTAGGA,-0.205 ± 0.052

row,Sequence,PBM E-score of 8-mer
1,TATGTGAA,0.11 ± 0.1
2,CTGCCAAC,0.0539 ± 0.0096
3,AGCTTAGC,-0.0359 ± 0.0015
4,CCTCGGTC,0.0608 ± 0.12
5,CGTGCTAG,0.287 ± 0.027
6,TTGCCAAA,0.11 ± 0.066
7,GAATGGGA,-0.214 ± 0.011
8,ATTCTCAA,0.115 ± 0.051
9,TTGCGCAA,0.108 ± 0.0064
10,AACAGGTG,0.4042 ± 0.00081
11,AGACACCG,0.185 ± 0.012
12,AATCTTCA,-0.068 ± 0.038
13,ATCACCTC,0.4197 ± 0.00045
14,ATAGCTCC,-0.134 ± 0.022
15,CTTAACAA,0.201 ± 0.041
16,GGTGTCAA,0.474 ± 0.0055
17,ACACCTAT,0.4662 ± 0.00073
18,GTTGTTGA,0.245 ± 0.029
19,CATAACAA,0.0483 ± 0.038
20,ACTCGAAC,-0.0874 ± 0.031
21,AACACCGA,0.234 ± 0.034
